Experimental data as given in PubChem BioAssay (NCATS).
Results filed as inconclusive are left out. A call without a number means that no potency is given here. A number with no mark means an inactive call. Activity calls are given as the source filed them. The call rests on the fitted dose curve; in most records, active means well fitted activation curve with a large enough effect; inconclusive means small, poorly fitted or top-dose-only effect; inactive means flat fitted curve, though single readings scatter.

Assay: Primary redox qHTS assay for identification of artifact compounds. (AID 1845223)
Details: Amplex Red/HRP redox cycling with DTT, fluorescence; series mostly up to 53.8 µM
Summary of the method: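 Amplex Red (25 uM) and HRP (250 mU/mL) in HBSS, with compounds for 15 min, then 250 uM DTT for 30 min, room temperature, dark. Fluorescence 525/598 nm read; normalized to DMSO and 10 uM DA3003; Hill fit.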

CC1(C)CC[C@]2(C(=O)O)CC[C@]3(C)C(=CCC4[C@@]5(C)C[C@H](O)[C@H](O[C@@H]6O[C@H](CO)[C@@H](O)[C@H](O)[C@H]6O)[C@@](C)(CO)C5[C@H](O)C[C@]43C)[C@@H]2C1 (some centres undefined)
Potency: inactive

CC(=O)OC[C@]12[C@H](OC(C)=O)[C@H](OC(=O)c3ccccc3)[C@@H]3[C@@H](OC(C)=O)[C@]1(OC3(C)C)[C@H](C)C[C@H](OC(=O)c1ccccc1)[C@@H]2OC(=O)c1ccccc1
Potency: inactive

On1ncc(C2CCNCC2)c1-c1cccc(-c2ccccc2)c1
Potency: inactive

CN(C)C(=O)C(O)C(Cc1ccccc1)NC(=O)c1cc2cc(Cl)ccc2[nH]1 (centres undefined)
Potency: inactive

Cc1ccccc1-c1cc(N2CCN(C)CC2)ncc1N(C)C(=O)C(C)(C)c1cc(C(F)(F)F)cc(C(F)(F)F)c1
Potency: inactive

Cc1oc(S(=O)(=O)N2CCCCC2)cc1NC(=O)Nc1ccccc1
Potency: inactive

CC1=CC(=O)C2C(C)(C)CCC[C@]2(C)[C@H]1CC[C@H](C)CC(=O)O (some centres undefined)
Potency: inactive

COc1cc(O)cc(O[C@@H]2O[C@H](CO)[C@@H](O[C@@H]3OC[C@](O)(CO)[C@H]3O)[C@H](O)[C@H]2O)c1OC
Potency: inactive

O=C(/C=C/c1ccc(O)cc1)OC[C@H]1O[C@H](O[C@@]2(CO)O[C@@H](CO)[C@H](O)[C@H]2O)[C@H](O)[C@@H](O)[C@@H]1O
Potency: inactive

CC/C=C/C(O)C(O)C1=C(C)C(=O)C2(O1)C(=O)NC(OC)(C(=O)c1ccccc1)C2O (centres undefined)
Potency: inactive

COC(=O)C1=CO[C@@H](O[C@@H]2O[C@H](CO)[C@@H](O)[C@H](O)[C@H]2O)[C@@H]2[C@@H](CO)[C@@H](O)C(O)[C@H]12 (some centres undefined)
Potency: inactive

CC1(C)[C@H]2C[C@H](C/C=C\CCCC(=O)O)[C@@H](NC(=O)c3csc4ccc(O)cc34)[C@@H]1C2
Potency: inactive

CC1(C)CC(NC(=O)C(=O)Nc2ccc(Cl)cc2)CC(C)(C)N1
Potency: inactive

C=C1C(O)CC2C(C(=O)O)=COC(OC3OC(CO)C(O)C(O)C3OC(=O)/C=C\c3ccc(O)cc3)C12 (centres undefined)
Potency: inactive

C/C=C(\C)C(=O)OC1C2(O)CC3=C4CC(=O)OC(c5ccoc5)C4(C)CCC3C(C)(C2=O)C(C(OC(C)=O)C(=O)OC)C1(C)C (centres undefined)
Potency: inactive

C=CC(C)(CC/C=C(\C)C(=O)OC)OC1OC(COC(=O)CC(C)(O)CC(=O)O)C(O)C(O)C1O (centres undefined)
Potency: inactive

C[C@]12CC/C(=N\OCC(=O)O)C=C1CC[C@@H]1[C@@H]2[C@@H](O)C[C@@]2(C)[C@H]1CC[C@]2(O)C(=O)CO
Potency: inactive

C=C[C@H]1[C@H](O[C@@H]2O[C@H](CO)[C@@H](O)[C@H](O)[C@H]2O)OC=C(C(=O)OC)[C@H]1CC=O
Potency: inactive

CC(=O)C1CCC(=O)N1Cc1ccccc1 (centres undefined)
Potency: inactive

C[C@@H]1O[C@@H](OC2C(O[C@H]3[C@H](O[C@H]4CC[C@@]5(C)C(CC[C@]6(C)C5CC=C5C7CC(C)(C)CC(O)[C@]7(C)CC[C@]56C)C4(C)C)O[C@H](C(=O)O)[C@@H](O)[C@@H]3O)OC(CO)C(O)C2O)[C@H](O)[C@H](O)[C@H]1O (some centres undefined)
redox activity (% of DA3003): 6.57% [at 11.5 µM]

CC1OC(O[C@@H]2[C@@H](O)[C@H](OC(=O)[C@]34CCC(C)(C)C[C@H]3C3=CCC5[C@@]6(C)CC[C@H](O[C@@H]7O[C@H](C(=O)O)[C@@H](O)[C@H](O[C@@H]8OC[C@@H](O)[C@H](O)[C@H]8O)[C@H]7O[C@@H]7O[C@H](CO)[C@H](O)[C@H](O)[C@H]7O)[C@@](C)(C=O)C6CC[C@@]5(C)[C@]3(C)C[C@H]4O)O[C@H](C)[C@@H]2OC2OC(C)C(OC3OCC(O)C(O)C3O)C(O)C2O)C(O)C(O)C1O (some centres undefined)
redox activity (% of DA3003): 19.3% [at 11.5 µM]

C[C@@]12CC3(S(=O)(=O)O)OC(O1)[C@]1(COC(=O)c4ccccc4)[C@H]3C[C@]21O[C@@H]1O[C@H](CO)[C@@H](O)[C@H](O)[C@H]1O
Potency: inactive

C[C@]1(O)CC[C@@H]2C(C(=O)O)=CO[C@@H](O[C@@H]3O[C@H](COC(=O)/C=C/c4ccc(O)c(O)c4)[C@@H](O)[C@H](O)[C@H]3O)[C@@H]21
Potency: inactive

C/C=C(/C)C(=O)OC1CC(C)(C)CC2C3=CCC4C5(C)CCC(OC6OC(C)C(OC7OC(C(=O)O)C(O)C(OC8OC(CO)C(O)C(O)C8OC8OC(CO)C(O)C(O)C8O)C7O)C(O)C6O)C(C)(C)C5CCC4(C)C3(C)C(OC(=O)/C=C/C=C/C=C/CCC)C(OC(C)=O)C12CO (centres undefined)
redox activity (% of DA3003): 13.7% [at 11.5 µM]

COC(=O)[C@H](Cc1ccc([N+](=O)[O-])cc1)NC(=O)c1cccc2ccccc12
Potency: inactive

CC1CCC2C(C)(C)C(O)C(O)CC2(C)C12Cc1c(O)cc(CO)c(C=O)c1O2 (centres undefined)
Potency: inactive

COC(=O)c1[nH]c(=O)c2ccccc2c1-c1ccc[nH]1
Potency: inactive

NC(=O)[C@@H]1CC[C@H](c2ccc(OCc3ccccc3F)cc2)N1
Potency: inactive

C[C@@H]1O[C@@H](O[C@H]2[C@H](O[C@H]3[C@H](O[C@H]4CC[C@@]5(C)C(CC[C@]6(C)C5CC=C5[C@@H]7CC(C)(C)C[C@@H](O)[C@]7(C)CC[C@]56C)[C@@]4(C)CO)O[C@H](C(=O)O)[C@@H](O)[C@@H]3O)O[C@H](C(=O)O)[C@H](O)[C@@H]2O)[C@H](O)[C@H](O)[C@H]1O (some centres undefined)
redox activity (% of DA3003): -2.66% [at 11.5 µM]
